Results published in publication PMC12136788.
Changes are numbered by the printed parent chain. In all, about 24,000 sequences were measured (“enrichment r”: median about 0.99, highest 2% from about 3.7 on). What follows is part of a selection rich in the highest values, with near analogues and random picks from the rest.

T1: UNK ZnF1-3 (human, UniProt Q9C0B0 31-174)
T1 sequence: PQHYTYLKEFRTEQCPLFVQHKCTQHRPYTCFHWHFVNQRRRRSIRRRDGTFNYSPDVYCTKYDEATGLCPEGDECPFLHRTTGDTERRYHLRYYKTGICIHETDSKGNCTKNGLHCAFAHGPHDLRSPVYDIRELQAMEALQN

B1: 107960272_107965159_2041_CDS_ENSG00000166266_ENST00000393094|human|control|control (ssRNA)
RNA: GGGAGUUCUACAGUCCGACGAUCUCUAGCAAGCUUGUUUACAUAAUCCGCUGGCAUACCAACUUCUCUUAGCCACUCUACCAUGUUUUCUUCAAUUUCACUAUCGGCAGAGAUGUCUAAUAUAAGACGUCGUGUCAAAUGAGCCAACAGAGGAUUGAGCAUCA
B2: chr1:95363480:95363481:-_ENSG00000117519_ENST00000538964|hu_mus|FALSE|FALSE (ssRNA)
RNA: GGGAGUUCUACAGUCCGACGAUCCGUGCCCUGGCUUCCGUUGUGAAUGACAGGUUCUGUGGGUGCGGCACAGUACUUGGGGUCAUAUACUUGCCGCCCAAGCCCAUACACGCUCAUUCCUUUCUGGGAAGCAACUUUGUUGGUCAACAGAGGAUUGAGCAUCA
B3: chr12:48362563:48362564:+_ENSG00000134291_ENST00000256686|hu_hu|hu_hu_hu_mus_False|58_98 (ssRNA)
RNA: GGGAGUUCUACAGUCCGACGAUCUCCGUCAAGCCCUUCAAGCCCCACUUGCGGGGGAAACUGUAAUCACUUUGUAUUUCUAAAAAAAAGAAACGCCAAAAACUUUCCAAAAAGCGGGGGUGGGGUGAGGCGGGAGGGGGAGGUCAACAGAGGAUUGAGCAUCA
B4: chr16:94690093:94690094:+_ENSMUSG00000040785_ENSMUST00000117648|mus_hu|mus_mus_mus_hu_True|8_88 (ssRNA)
RNA: GGGAGUUCUACAGUCCGACGAUCGGGCUGGGAUGACGGACACACAGAUCUUCCCAGAGGGGGAAAAAGUCUUAGUCGAUACUAAUUAAAAAGUGUUAAUGAUUUUUGAAAAUCAGAUUACAUCUAUUUGAAUCAUAAAGCAAACAACAGAGGAUUGAGCAUCA
B5: 219445452_219447802_500_3pUTR_ENSG00000144580_ENST00000542068|human|control|control (ssRNA)
RNA: GGGAGUUCUACAGUCCGACGAUCCUGGAUGUGAUGCUACACAUUGCAGUAAUGCCAGAGCAUUGCAAACUCUGUUAGACUGGUGUGCUGUCAAGGUGGGUGGGUUGAUAGAUGGAUAAAUAUUUACAAUUUCCUGUAAAAGUGCAACAGAGGAUUGAGCAUCA
B6: chr1:169302553:169302554:-_ENSMUSG00000026688_ENSMUST00000028005|mus_mus|FALSE|FALSE (ssRNA)
RNA: GGGAGUUCUACAGUCCGACGAUCAUGCAGGCAGGAGCUUUAGGUAUGAGGCUGAUGCCAGAUAAGUUUUUAUUAUAUUAAAAAAAAAAAAAAAACCAGUGCAACUGGAAAUCAGGGUGAGUCGCUGGAGGUGAGUGAGAGUCGCAACAGAGGAUUGAGCAUCA
B7: chr1:186721242:186721243:-_ENSMUSG00000026620_ENSMUST00000027929|mus_mus|FALSE|FALSE (ssRNA)
RNA: GGGAGUUCUACAGUCCGACGAUCAUAAUGAGUAUUAAAAAGAUGUGCCUUUUCUAGUGGCUUUACGUCGCAUACGUCACUAAUUAUGAAAGAAGGCAAAUGACCAGUUACAAAGCUCCACAUGACUGGAAUAAUGAUGUGGAACAACAGAGGAUUGAGCAUCA
B8: 60821080_60823165_1073_3pUTR_ENSMUSG00000021559_ENSMUST00000077453|mouse|control|control (ssRNA)
RNA: GGGAGUUCUACAGUCCGACGAUCUUCGACUAAGUGCUUGUUGGGUGUCUUUAGGCUUGAUCCAGGGGUGCUGCAAACUGUCCUGGAUUGUCAUCCUCUUCUUUGGAUCCUUGACCAGCAGUCUUCUGAUGAAAUCUUUGGCAACAACAGAGGAUUGAGCAUCA
B9: chr8:59070621:59070622:+_ENSMUSG00000038206_ENSMUST00000040218|mus_mus|motif|central (ssRNA)
RNA: GGGAGUUCUACAGUCCGACGAUCAAACAUGAUGAGCAAAUUAAGAAAAGUUCUGUAAAAUUAGUUAGUUCUGAGAUUUCGGAACGGGAAAACAGUGAAACAAAAAAGGGGGGGUGCAGUCAAGCUGGAUUUUACACACAGGCUCAACAGAGGAUUGAGCAUCA
B10: chr5:136386016:136386017:-_ENSMUSG00000051391_ENSMUST00000055808|mus_mus|motif|central (ssRNA)
RNA: GGGAGUUCUACAGUCCGACGAUCGGGGGUAUUUAACGGUUUCUGUUUUUGUGAUGGGCUGACCUUAAGGGUAAAGAAGAACGGAAAAAAAAAGUAUCCCCCGCAGCCCCCUCCCAAACACCCAUCAACCAAAACGGAACAGGGCAACAGAGGAUUGAGCAUCA
B11: chr8:59070621:59070622:+_ENSMUSG00000038206_ENSMUST00000040218|mus_mus|FALSE|FALSE (ssRNA)
RNA: B9 RNA with G80U, G81A, G85U, G86A
B12: chr7:141441981:141441982:+_ENSG00000106028_ENST00000265304|hu_mus|hu_hu_hu_mus_False|1_8 (ssRNA)
RNA: GGGAGUUCUACAGUCCGACGAUCCUCAUGUCUUACAAACUGACGAAAUACCUGUAACACAGGUCUUCGAAACAUGGCUUCUGUUUUUCUUACAACCUAAUCUUUAGGCUUUUCCUAAAGGAAAGAAUAACCCGAGCAGCCCAGCAACAGAGGAUUGAGCAUCA
B13: chr11:46405157:46405158:+_ENSG00000110492_ENST00000395566|hu_hu|hu_hu_hu_mus_False|8_78 (ssRNA)
RNA: GGGAGUUCUACAGUCCGACGAUCCCCUCCCCACUUUGGGCACUUGGUGUGGGCGUGAAGGCAGGGCCGUGAUUGACAGAGCUGACAGGAAGACAAAAGGCACUGGUGGGUUAUAUCUUGGGCCUGUGAGAGGGAGGGGCUCCGCAACAGAGGAUUGAGCAUCA
B14: 52098632_52100650_1216_3pUTR_ENSG00000128872_ENST00000249700|human|control|control (ssRNA)
RNA: GGGAGUUCUACAGUCCGACGAUCUACCUUCGGUCUGCUUCAACUCUCUUCUUACGAACCAGGUCAUUAUUCUUUGUGAUGGCAGCUGCCACCCUUGUUCGUGGCCCUUGCUUGGUAAACUGGUAUCCAAACUUGAGGAUCCUUCAACAGAGGAUUGAGCAUCA
B15: chr5:121736274:121736275:+_ENSMUSG00000042744_ENSMUST00000119892|mus_mus|FALSE|FALSE (ssRNA)
RNA: GGGAGUUCUACAGUCCGACGAUCCUGGUGAAUGCACAUGGCGCCAACAUGGUGCAGUAACUGGUUUAUGACUUCAUUUGUGCUAAUGGCCUCUUCUUUGGGCUCGGUGAUGAUAUGGCUGACACCCAGUCUCUGGCACACGUACAACAGAGGAUUGAGCAUCA
B16: chr3:128198961:128198962:-_ENSG00000179348_ENST00000341105|hu_hu|motif|central (ssRNA)
RNA: GGGAGUUCUACAGUCCGACGAUCACUGGACCCAAAAAGAGUUUAAAAAUAAAACAAUUAACUCAUCAGCGAGUUAAGCCGGUGCAUUUUUUUAAUAUUUUUUCUUUUGUCUCAGAGUAGGAGGCGAGGGGGUUGAAGGGUUAGCAACAGAGGAUUGAGCAUCA
B17: chr12:48362563:48362564:+_ENSG00000134291_ENST00000256686|hu_hu|hu_hu_hu_mus_False|58_78 (ssRNA)
RNA: GGGAGUUCUACAGUCCGACGAUCUCCGUCAAGCCCUUCGAUAGACCCUUGCGGGGGUGGUAAAAACCACUUUGUAUUUCUAAAAAAAAGAAACGCCAAAAACUUUCCAAAAAGCGGGGGUGGGGUGAGGCGGGAGGGGGAGGUCAACAGAGGAUUGAGCAUCA
B18: 119691784_119693947_668_CDS_ENSG00000158290_ENST00000371322|human|control|control (ssRNA)
RNA: GGGAGUUCUACAGUCCGACGAUCGAGUUCUUCUAAAUUGUACUUAAUUGAAGUACUAUUCUGAAUAGCUUCCACUGCUUCUUUCAGUUUUUGCCAGGUUUCAUCUGUGUAGUUUUCUGGUAAUUUAGGCUUAUCUUUAAAGUUCAACAGAGGAUUGAGCAUCA
B19: chr2:129025431:129025432:+_ENSMUSG00000027397_ENSMUST00000028880|mus_mus|motif|central (ssRNA)
RNA: GGGAGUUCUACAGUCCGACGAUCUUGCCACAGUAGAUUCCAUUCUCUAGUGUAGUGGUUCUUUAAAUAAUAAGAGAAUUACGGAGCGGCUUUUGAGAUGUGUAAACGGAAUGAGGUAUCAAAAUGCUAUAAUAAAUAGUAUAUCAACAGAGGAUUGAGCAUCA
B20: 23376367_23376487_1679_3pUTR_ENSMUSG00000026158_ENSMUST00000027343|mouse|control|control (ssRNA)
RNA: GGGAGUUCUACAGUCCGACGAUCAUUUGAAAACACAUCCUAAAUGUAUUCUUUUAUUGGAUCUGGUCUUAAAACUUCUUAUUUAAUGUCCAAUUCAUUGUGAUCCAAAAUAAAAAGGCUUACAGCAAAAGUCACAGGUGGCCACAACAGAGGAUUGAGCAUCA
B21: chr10:71978566:71978567:-_ENSG00000180817_ENST00000373232|hu_hu|motif|central (ssRNA)
RNA: GGGAGUUCUACAGUCCGACGAUCUAAAGGGUCCUUUGUAGCAAUCUCCAUUUUUGCAUUAGACCAGCGUGGUACUUCAACGGCCAUGUGAAACACAUCCUUAUCUGCAUAAAUUGGAAUAUCAUGAAAUGGAGAUAUAUAUUGCAACAGAGGAUUGAGCAUCA
B22: chr14:105235747:105235748:-_ENSG00000142208_ENST00000407796|hu_hu|FALSE|FALSE (ssRNA)
RNA: GGGAGUUCUACAGUCCGACGAUCACUUUUAUUGAAGAAUUUGGAGGGAAGGUUCCAUAUUAUAUUAUAAUAGUAAAAAUACUAAAGUUGAAUGUUGUAAAAAAACGCCGUGGUGCAGCGGCAGCGGCAGCGUCUGGCCAGGAGCAACAGAGGAUUGAGCAUCA
B23: chr17:55760890:55760891:+_ENSG00000153944_ENST00000284073|hu_mus|FALSE|FALSE (ssRNA)
RNA: GGGAGUUCUACAGUCCGACGAUCCAAUUUCAUAUGCAAUAUAAUACAGAAAGCAUGGCUGACCUUCAAUUUUAAAAAAAAAUGUAGUAAACUAUAUUGCUUUAUUCUUGAAGAUGCUGCUGCGGUGGGUGGAUGGCAGAGCGACAACAGAGGAUUGAGCAUCA
B24: chr2:151326667:151326668:-_ENSG00000115963_ENST00000263895|hu_hu|FALSE|FALSE (ssRNA)
RNA: GGGAGUUCUACAGUCCGACGAUCUUUAUUUGUCUUAUUUACACAUGCCAAGGUGGCAACGUGAAAAAUGUCUCUGACGCUAUUUUCCGACUGUAAAGCUGAGCAUUCGAUAUAAGUAGCUGCUCCAAUCUGUUUGGCCAUAUUCAACAGAGGAUUGAGCAUCA
B25: chr14:105235747:105235748:-_ENSG00000142208_ENST00000407796|hu_hu|motif|central (ssRNA)
RNA: B22 RNA with U82G, A83G
B26: chr14:105235747:105235748:-_ENSG00000142208_ENST00000407796|hu_mus|FALSE|FALSE (ssRNA)
RNA: GGGAGUUCUACAGUCCGACGAUCGAAAAGCAAUUUUUAUUGAAUUUGGAGGGACAGUUUCUUAUUAUAAUAGUAAAAAUGCUGAAGCUGAAUGUUGUAAAAAACGACAUGGUGCAGCAAUGGCCAGCGUCUGGCCGGGAGGGGCAACAGAGGAUUGAGCAUCA
B27: chr14:21319500:21319501:-_ENSMUSG00000021816_ENSMUST00000161445|mus_hu|motif|central (ssRNA)
RNA: GGGAGUUCUACAGUCCGACGAUCGAGUUGUAUUCCAGGGCAUGAGGGAAGCAGGCCACCAAAGUAAAGGGAAAUACCAAACGGCAGUGGCAAUCAAUACAGGUCAAUAAUUGUGAAAAAUUAGCACAUGGUUCCAUUUAGUUUCAACAGAGGAUUGAGCAUCA

Each binder was assayed against T1, UNK ZnF1-3 (assay: nsRBNS (natural sequence RNA bind-n-seq); RBNS binding buffer (assumed for nsRBNS): 25 mM Tris pH 7.5, 150 mM KCl, 3 mM MgCl2, 0.01% Triton X-100, 500 ug/ml BSA, 20 U/ml SUPERase-In, 4 C; UNK is unkempt and MSI1 is Musashi-1; names of the RNAs are library labels; protein concentration not given here; high values mean tight binding).

| Binder | binding signal [enrichment R] |
| --- | --- |
| B1 | 0.643 |
| B2 | 0.529 |
| B3 | 1.56 |
| B4 | 1.05 |
| B5 | 1.19 |
| B6 | 7.4 |
| B7 | 0.52 |
| B8 | 0.466 |
| B9 | 9.45 |
| B10 | 0.928 |
| B11 | 7.52 |
| B12 | 0.751 |
| B13 | 2.15 |
| B14 | 0.553 |
| B15 | 0.813 |
| B16 | 1.54 |
| B17 | 3.57 |
| B18 | 0.363 |
| B19 | 1.26 |
| B20 | 0.637 |
| B21 | 0.593 |
| B22 | 7.85 |
| B23 | 1.14 |
| B24 | 0.818 |
| B25 | 5.41 |
| B26 | 4.04 |
| B27 | 2.39 |
